55 molecules from ChEMBL document CHEMBL3988442, “University of Dundee, Small-Polar-MMV Screening Library” (2021) can be followed below.

The structures appear in SMILES notation. Out of some 69,000 compounds screened, about 420 (0.61%) showed an effect of 50% or more. The list comes from a sample in which strong results are over-represented; it also holds similar structures and randomly drawn compounds.

The target of the assay is T1, Histidine--tRNA ligase (Leishmania infantum) (UniProt A4I591).
T1 sequence (whole entry): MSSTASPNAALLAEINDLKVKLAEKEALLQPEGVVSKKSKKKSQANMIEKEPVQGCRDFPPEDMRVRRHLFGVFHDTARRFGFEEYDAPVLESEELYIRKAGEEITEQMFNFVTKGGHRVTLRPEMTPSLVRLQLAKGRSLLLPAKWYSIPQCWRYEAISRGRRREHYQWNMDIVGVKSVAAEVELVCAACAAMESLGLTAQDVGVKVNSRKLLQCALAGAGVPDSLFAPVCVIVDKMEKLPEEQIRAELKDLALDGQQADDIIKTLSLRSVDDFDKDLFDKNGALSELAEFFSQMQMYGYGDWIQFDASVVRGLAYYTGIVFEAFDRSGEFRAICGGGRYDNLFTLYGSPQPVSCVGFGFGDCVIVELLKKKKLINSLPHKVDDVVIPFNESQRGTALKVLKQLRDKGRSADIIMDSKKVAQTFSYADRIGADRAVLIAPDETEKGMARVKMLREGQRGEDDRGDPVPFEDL
The assay can be described thus: Leishmania infantum Histidine tRNA synthetase (LdHisRS). It counts as functional. Set-up: scale not given: in the data most compounds retested in dose-response had high values. To be noted: 30 µM.
For `O=C(c1ccoc1)N1C[C@@H]2OCCN(c3ncccn3)[C@@H]2C1`, the Percent Effect is 15.3%.
Consider `Cn1cnc(S(=O)(=O)N2CCO[C@H]3[C@@H](OCC4CC4)CC[C@@H]32)c1`, for which the Percent Effect was -5.26%.
For `O=C(NCc1ccco1)[C@@]12CCO[C@@H]1CCN(CC1CCOCC1)C2` the value was 20%; for `CS(=O)(=O)CCOCCNc1ccc(Br)cn1`, 16.9%.
The result for `c1cncc(N2CCC3(CCCN(c4ccncc4)C3)CC2)c1` reads 15.3%; that for `CC(C)c1ncc2c(n1)CN(Cc1nnc(Cc3ccccc3)o1)CC2`, 33%.
Regarding `CC(C)NC(=O)N1CC[C@@H]2CN(Cc3ccccc3)S(=O)(=O)[C@@H]2CC1`, the Percent Effect came to 1.5%.
For the molecule `O=C(c1cc(-c2ccco2)nc2c(Cl)cccc12)N1CCS(=O)(=O)CC1`, the Percent Effect worked out at 15%.
For `CCCn1nc2c(cc1=O)CN(CC(=O)Nc1ccncc1)CC2` the value was 25%; for `COc1ccc(CNC(=O)Nc2ccc(S(=O)(=O)C(F)F)cc2)cc1`, 18.3%.
Take `Cc1cccc(S(=O)(=O)N2C[C@H]3C[C@H](C(=O)NCC(C)C)[C@@H](C2)O3)c1`: the Percent Effect was 12%.
The result for `CCC(C)Sc1ncc(-c2c(C#N)c(N)nc3c2COCC3)cn1` (stereo not given) reads 2.17%; that for `Cc1cccnc1NC(=O)C1CSc2ncc(C)c(=O)n2C1` (stereo not given), 20.5%; that for `Fc1ccc(OCc2noc(CN3CCc4cncnc4C3)n2)cc1`, 61.6%.
The result for `CC(C(=O)Nc1nccs1)N1CCc2nn(C)c(=O)cc2C1` (stereo not given) reads 23.2%; that for `O=C1CC2(CCN(Cc3ccc4cccc(O)c4n3)CC2)CN1`, 63.2%; that for `CS(=O)(=O)N1C[C@H]2CCC[C@@]2(COc2ccccn2)C1`, 10.3%.
For `Cc1noc(C(C)Nc2ccc(N3CCOCC3)cc2C)n1` (stereo not given) the value was 63%.
With `Cc1nnc(NCC(c2ccco2)N2CCCCC2)c(C#N)c1C` (stereo not given), the Percent Effect is 32.9%.
The result for `COc1cc2c(nn1)CCN(Cc1noc(-c3ccccc3)n1)C2` reads 24%; that for `CCn1nc2c(cc1=O)CN(c1ncnc3sccc13)CC2`, 102%; that for `COc1cccc(CNCc2ccnc(N3CCOCC3)c2)c1OC`, 7.14%.
For `Cn1cc(-c2c(C#N)c(N)nc3c2CCc2[nH]ccc2-3)cc1C#N` the value was 68.4%; for `Cc1ccc(N2CCC3(CC2)COCCN(c2nccs2)C3)nn1`, 58.5%; for `COc1cccc(CNc2cc(C)nc(-c3ccncc3)n2)c1O`, 19.2%.
For `CN(C)c1nc2c(c(N3CCc4ccccc4C3)n1)CCNC2` the value was 58.6%; for `c1ccc(-c2cc(CN3C[C@@H]4CC[C@H](C3)N(CC3CC3)C4)on2)cc1`, 26.7%; for `CC(C)(C)c1nc2cc(NC(=O)Cn3ccc(=O)[nH]c3=O)ccc2o1`, 14%.
For the molecule `CCOC(=O)c1n[nH]cc1-c1cncn1CCCn1nc(C)cc1C`, the Percent Effect was determined as 13.1%.
For `CCCn1nc2c(cc1=O)CN(CC(=O)Nc1cc(C)no1)CC2` the value was 18.2%.
The result for `CC(C)Oc1ccccc1C1CC(=O)Nc2nc(N3CCOCC3)sc21` (stereo not given) reads 97.5%; that for `O=C(C[C@@H]1COC[C@H]2CN(Cc3ccccc3)C[C@@H]12)N1CCCC1`, 23.1%; that for `CCCN(C(=O)COC)c1nc2c(s1)CCc1c-2cnn1C`, 80%.
For the molecule `Cn1cnc2c1CCN(Cc1csc(-c3ccc(F)cc3)n1)C2`, the Percent Effect stood at 10.2%.
The result for `Cc1nn(CCC#N)c(C)c1[C@@H]1C=C[C@@H](NCc2cccc(Cl)c2)C1` reads 50%; that for `CNC(=O)[C@@H]1[C@@H](c2ccccc2)CN2CCN(Cc3ccccn3)C[C@H]12`, 8.16%; that for `CC(=O)N(Cc1noc(C)n1)C1CCN(Cc2ccc(C#N)cc2)C1` (stereo not given), 17.1%.
The result for `Cc1cnc(NC(=O)c2csc(NC3CCCC3)n2)s1` reads 21.4%; that for `Cc1ccc(-c2nc(CN3CCc4nn(C)c(=O)cc4C3)co2)cc1`, 107%; that for `CN(CCO)Cc1nnc(C2CCN(C[C@H]3[C@@H]4CNC[C@@H]43)CC2)n1C`, 9.38%.
As to `CC(C)c1nnc2n1CCN(C(=O)c1ccc(Cn3cccc3)cc1)C2`, the Percent Effect is 14.9%.
As for `O=C(C1CCOC1)N1CCC(OCc2ccccc2)CC1` (stereo not given), the Percent Effect is 16.8%.
The result for `CCCn1cc(NC(=O)c2cccnc2O)ccc1=O` reads 17.1%; that for `O=C([C@@H]1C[C@@H]2CCN(Cc3ccoc3)C[C@H]2O1)N1CCCC1`, 2.73%.
The result for `CCC1=N[C@@]2(CC[C@@H]3CN(Cc4ccccc4C)C[C@@H]32)C(=O)N1C` reads 10%; that for `O=C1CC(c2ccc(C(=O)O)cc2)c2ncn(-c3cccc(F)c3)c2N1` (stereo not given), 46.6%; that for `COC[C@@]12CCC[C@@H]1CN(C(=O)COC1CCCC1)C2`, 0%.
The result for `CO[C@@H]1CN(S(=O)(=O)c2cn(C)cn2)[C@@H]2CCCO[C@@H]21` reads 17.2%.
Turning to `O=C1COC2(CCN(Cc3ccoc3)CC2)CN1CCn1cccn1`, the Percent Effect is 21.4%.
The result for `O=C(NCC1CC1)[C@H]1C[C@@H]2CN(S(=O)(=O)Cc3ccccc3)C[C@H]1O2` reads -0.73%.
The result for `Cc1ccc(NC(=O)Nc2c(O)oc3ccccc3c2=O)cc1` reads 6.17%; that for `CN1C(=O)CO[C@H]2CN(C(=O)c3ccc4c(c3)CCCC4)C[C@@H]21`, 0%; that for `Cc1nn(C)c(C)c1-c1cc(-c2cnn(C)c2C2CC2)c(C#N)c(N)n1`, 19%.
For `CC(C)[C@H](NS(C)(=O)=O)C(=O)NCc1cc(-c2ccccc2)n[nH]1` the value was 17.1%; for `CN(C)C(=O)N1C[C@@H]2CCCO[C@@H]2[C@H](N(C)Cc2ccco2)C1`, 11.4%.
